Laboratory results as given in PubChem BioAssay (NCATS).
Inconclusive results are not listed. Activity calls are given as the source filed them. The call rests on the fitted dose curve; in most records, active means well fitted curve in the direction sought with a large enough effect; inconclusive means small, poorly fitted or top-dose-only effect, or another doubt; inactive means no such curve, though single readings can be large; an effect the other way counts as inactive or inconclusive.

What was measured:
[1] = qHTS of pediatric cancer cell lines to identify multiple opportunities for drug repurposing: Primary screen for NB-EBc1 cells (AID 1347095);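 further: plate controls were DMSO neutral control for no effect and bortezomib for full effect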
Summary of the method: (§1)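 Cells plated at 500-1,000/well in growth medium, compounds added after 5 h. MIPE tested at 11 points (from 0.78 nM), NPC at 8 points (from 0.59 nM). CellTiter-Glo luminescence after 48 h; concentration-response curves from primary screen.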

[2] = qHTS of pediatric cancer cell lines to identify multiple opportunities for drug repurposing: Primary screen for U-2 OS cells (AID 1347096);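 further: plate controls were DMSO wells for no effect and bortezomib positive control wells for full effect; nearly all actives have a fitted effect of over 50% in size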
Summary of the method: (§2)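 Viability after 48 h compound treatment at 37C, 500-1,000 cells/well, read as ATP luminescence with CellTiter-Glo. Primary screens used 11-point (MIPE, 0.78 nM-46 µM) or 8-point (NPC, 0.59 nM-46 µM) final concentrations; follow-up screens used 11-point dilutions.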

[3] = qHTS of pediatric cancer cell lines to identify multiple opportunities for drug repurposing: Primary screen for Saos-2 cells (AID 1347097); further: on the % scale 0 is the no-effect control and ±100 the full control effect; nearly all actives have a fitted effect of over 40% in size
Summary of the method: as §1

[4] = qHTS of pediatric cancer cell lines to identify multiple opportunities for drug repurposing: Primary screen for SK-N-SH cells (AID 1347098);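 further: DMSO served as neutral control and bortezomib at 2.3 µM as positive control; on the % scale 0 is the no-effect control and ±100 the full control effect; nearly all actives have a fitted effect of over 65% in size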
Summary of the method: (§3)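 Cells (500-1,000/well) rested 5 h, then received compounds for 48 h; metabolically active cells were measured by CellTiter-Glo luminescence. Final concentrations spanned up to 46 µM (MIPE, 11-point) or 0.59 nM-46 µM (NPC, 8-point) in primary screens, 11-point in follow-ups.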

[5] = qHTS of pediatric cancer cell lines to identify multiple opportunities for drug repurposing: Primary screen for NB1643 cells (AID 1347099);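 further: plate controls were DMSO neutral control for no effect and bortezomib positive control for full effect; nearly all actives have a fitted effect of over 50% in size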
Summary of the method: as §1

[6] = qHTS of pediatric cancer cell lines to identify multiple opportunities for drug repurposing: Primary screen for LAN-5 cells (AID 1347100);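 further: plate controls were DMSO neutral control for no effect and bortezomib positive control for full effect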
Summary of the method: as §2

[7] = qHTS of pediatric cancer cell lines to identify multiple opportunities for drug repurposing: Primary screen for BT-12 cells (AID 1347101);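 further: plate controls were DMSO for no effect and bortezomib positive control for full effect; nearly all actives have a fitted effect of over 25% in size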
Summary of the method: as §3

[8] = qHTS of pediatric cancer cell lines to identify multiple opportunities for drug repurposing: Primary screen for Rh18 cells (AID 1347102); further: on the % scale 0 is the no-effect control and ±100 the full control effect; nearly all actives have a fitted effect of over 65% in size
Summary of the method: as §2

[9] = qHTS of pediatric cancer cell lines to identify multiple opportunities for drug repurposing: Primary screen for OHS-50 cells (AID 1347103);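 further: plate controls were DMSO neutral control for no effect and bortezomib positive control for full effect; nearly all actives have a fitted effect of over 40% in size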
Summary of the method: as §3

[10] = qHTS of pediatric cancer cell lines to identify multiple opportunities for drug repurposing: Primary screen for RD cells (AID 1347104);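 further: plate controls were DMSO for no effect and bortezomib for full effect; nearly all actives have a fitted effect of over 55% in size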
Summary of the method: as §1

[11] = qHTS of pediatric cancer cell lines to identify multiple opportunities for drug repurposing: Primary screen for MG 63 (6-TG R) cells (AID 1347105); further: on the % scale 0 is the no-effect control and ±100 the full control effect; nearly all actives have a fitted effect of over 50% in size
Summary of the method: as §1

[12] = qHTS of pediatric cancer cell lines to identify multiple opportunities for drug repurposing: Primary screen for control Hh wild type fibroblast cells (AID 1347106);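 further: series mostly up to about 46 µM; on the % scale 0 is the no-effect control and ±100 the full control effect; a drop in luminescence marks cytotoxicity and a rise apparent proliferation; nearly all actives have a fitted effect of over 55% in size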
Summary of the method: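 Cells (500-1,000/well) in growth media were settled 5 h at 37 degrees C, then given compounds for 48 h. Viability was read as CellTiter-Glo luminescence. Primary runs used MIPE at 11 points (0.78 nM-46 µM) and NPC at 8 points (0.59 nM-46 µM); follow-ups used 11 points.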

[13] = qHTS of pediatric cancer cell lines to identify multiple opportunities for drug repurposing: Primary screen for Rh41 cells (AID 1347108);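 further: series mostly up to about 46 µM; luminescence drop marks cytotoxic hits; nearly all actives have a fitted effect of over 70% in size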
Summary of the method: as §1

[14] = qHTS of pediatric cancer cell lines to identify multiple opportunities for drug repurposing: Primary screen for Rh30 cells (AID 1347107); further: series mostly up to about 46 µM; on the % scale 0 is the no-effect control and ±100 the full control effect; nearly all actives have a fitted effect of over 75% in size
Summary of the method: as §2

[15] = qHTS of pediatric cancer cell lines to identify multiple opportunities for drug repurposing: Confirmatory screen for A673 cells (AID 1347110);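 further: cells exposed to compound for 48 h before the viability read; plate controls were DMSO neutral control for no effect and bortezomib positive control for full effect; nearly all actives have a fitted effect of over 65% in size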
Summary of the method: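 Cells plated at 500-1,000/well were treated five hours later with multi-point dilutions up to 46 µM final. After two days, CellTiter-Glo was added and luminescence read.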

[16] = qHTS of pediatric cancer cell lines to identify multiple opportunities for drug repurposing: Confirmatory screen for DAOY cells (AID 1347114); further: on the % scale 0 is the no-effect control and ±100 the full control effect; nearly all actives have a fitted effect of over 65% in size
Summary of the method: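 Viability measured as metabolically active cells via CellTiter-Glo luminescence following 48 hours of compound exposure, 11-point dilutions in confirmatory testing. 500-1,000 cells/well plated 5 hours before dosing; controls were DMSO and 2.3 µM bortezomib.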

[17] = qHTS of pediatric cancer cell lines to identify multiple opportunities for drug repurposing: Confirmatory screen for NB-EBc1 cells (AID 1347115);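 further: cells exposed to compound for 48 h before the viability read; on the % scale 0 is the no-effect control and ±100 the full control effect; nearly all actives have a fitted effect of over 45% in size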
Summary of the method: as §2

[18] = qHTS of pediatric cancer cell lines to identify multiple opportunities for drug repurposing: Confirmatory screen for NB1643 cells (AID 1347109);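 further: plate controls were DMSO for no effect and bortezomib for full effect; nearly all actives have a fitted effect of over 45% in size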
Summary of the method: as §2

[19] = qHTS of pediatric cancer cell lines to identify multiple opportunities for drug repurposing: Confirmatory screen for LAN-5 cells (AID 1347113)
Summary of the method: as §2

C#CC(C)(CC)OC(=O)c1ccccc1C(=O)O (centres undefined)
inactive: Potency [1] | Potency [2] | Potency [3] | Potency [4] | Potency [5] | Potency [6] | Potency [7] | Potency [8] | Potency [9] | Potency [10] | Potency [11] | Potency [12] | Potency [13]

CC1CN(c2cc3c(cc2F)c(=O)c(C(=O)O)cn3-c2ccc(F)cc2F)CCN1 (centres undefined)
inactive: activity change, negative = cytotoxic [1] 50.8% [at 4.84 µM] | activity change, negative = cytotoxic [2] -4.99% [at 4.84 µM] | activity change, negative = cytotoxic [3] 39.6% [at 4.84 µM] | activity change, negative = cytotoxic [4] -4.88% [at 6 µM] | activity change, negative = cytotoxic [5] -5.39% [at 4.84 µM] | activity change, negative = cytotoxic [6] 1.81% [at 4.84 µM] | activity change, negative = cytotoxic [7] -6.89% [at 6.03 µM] | activity change, negative = cytotoxic [8] -0.484% [at 4.84 µM] | activity change, negative = cytotoxic [9] 83% [at 6.18 µM] | activity change, negative = cytotoxic [10] -4.55% [at 4.84 µM] | activity change, negative = cytotoxic [11] 29.5% [at 4.84 µM] | activity change, negative = cytotoxic [12] -8.43% [at 4.84 µM] | activity change, negative = cytotoxic [14] 5.93% [at 4.84 µM] | activity change, negative = cytotoxic [13] 11.4% [at 4.84 µM]

O=C(CS(=O)Cc1ccco1)NC/C=C\COc1cc(CN2CCCCC2)ccn1 (centres undefined)
inactive: Potency [1] | Potency [2] | Potency [3] | Potency [4] | Potency [5] | Potency [6] | Potency [7] | Potency [8] | Potency [9] | Potency [10] | Potency [12] | Potency [14] | Potency [13]

CN(CC1(C)CCCO1)S(=O)(=O)c1ccc(Cl)c(S(N)(=O)=O)c1 (centres undefined)
inactive: Potency [1] | Potency [2] | Potency [3] | Potency [4] | Potency [5] | Potency [6] | Potency [7] | Potency [8] | Potency [9] | Potency [10] | Potency [11] | Potency [14] | Potency [13]

Cc1ccccc1C(=O)N1CC/C(=N\OS(=O)(=O)O)c2ccc(Cl)cc21
inactive: Potency [1] | Potency [2] | Potency [3] | Potency [4] | Potency [5] | Potency [6] | Potency [7] | Potency [8] | Potency [9] | Potency [10] | Potency [11] | Potency [12] | Potency [13]

CC(=O)Nc1ccc(S(=O)(=O)Nc2cc(C)on2)cc1
inactive: Potency [1] | Potency [2] | Potency [3] | Potency [4] | Potency [5] | Potency [6] | Potency [7] | Potency [8] | Potency [9] | Potency [10] | Potency [12] | Potency [14] | Potency [13]

N#Cc1cc(NC(=O)C(=O)O)c(Cl)c(NC(=O)C(=O)O)c1
inactive: Potency [1] | Potency [2] | Potency [3] | Potency [4] | Potency [5] | Potency [6] | Potency [7] | Potency [8] | Potency [9] | Potency [10] | Potency [12] | Potency [14] | Potency [13]

COC(=O)/C=C\C(=O)OC
inactive: Potency [1] | Potency [2] | Potency [3] | Potency [4] | Potency [5] | Potency [6] | Potency [7] | Potency [8] | Potency [9] | Potency [10] | Potency [12] | Potency [14]

O=C(O)CCCC[P+](c1ccccc1)(c1ccccc1)c1ccccc1
inactive: Potency [1] | Potency [2] | Potency [3] | Potency [4] | Potency [5] | Potency [6] | Potency [7] | Potency [8] | Potency [9] | Potency [10] | Potency [11] | Potency [14] | Potency [13]

O=C(Oc1ccccc1)c1ccccc1O
inactive: Potency [1] | Potency [2] | Potency [3] | Potency [4] | Potency [5] | Potency [6] | Potency [7] | Potency [8] | Potency [9] | Potency [10] | Potency [12] | Potency [14] | Potency [13]

NS(=O)(=O)c1ccc(N2CCCCS2(=O)=O)cc1
inactive: Potency [1] | Potency [2] | Potency [3] | Potency [4] | Potency [5] | Potency [6] | Potency [7] | Potency [8] | Potency [9] | Potency [10] | Potency [11] | Potency [12] | Potency [14] | Potency [13]

C[C@H]1C[C@@H]2[C@H]([C@@H](O)C[C@@]3(C)[C@H]2CC[C@]3(O)C(=O)CO)[C@@]2(C)C=CC(=O)C=C12
inactive: Potency [1] | Potency [2] | Potency [3] | Potency [4] | Potency [5] | Potency [6] | Potency [7] | Potency [8] | Potency [9] | Potency [10] | Potency [11] | Potency [12] | Potency [14] | Potency [13] | Potency [15] | Potency [16] | Potency [17]

CCOC(=O)c1cc(=O)c2c(OCC(COc3cccc4oc(C(=O)OCC)cc(=O)c34)OC(=O)[C@@H](N)CCCCN)cccc2o1
inactive: Potency [1] | Potency [2] | Potency [3] | Potency [4] | Potency [5] | Potency [6] | Potency [7] | Potency [8] | Potency [9] | Potency [10] | Potency [11] | Potency [14] | Potency [13]

COc1ccc(/C(C)=C/C(=O)O)c(OC)c1
inactive: Potency [1] | Potency [2] | Potency [3] | Potency [4] | Potency [5] | Potency [6] | Potency [7] | Potency [8] | Potency [9] | Potency [10] | Potency [12] | Potency [14] | Potency [13]

CC(C)C(=O)Nc1cccc(C2CN3CCSC3=N2)c1 (centres undefined)
inactive: Potency [1] | Potency [2] | Potency [3] | Potency [4] | Potency [5] | Potency [6] | Potency [7] | Potency [8] | Potency [9] | Potency [10] | Potency [11] | Potency [14] | Potency [13]

CC(=O)OCC(=O)[C@@]1(O)[C@H](OC(C)=O)C[C@H]2[C@@H]3CCC4=CC(=O)C=C[C@]4(C)[C@@]3(F)[C@@H](O)C[C@@]21C
inactive: Potency [1] | Potency [2] | Potency [3] | Potency [4] | Potency [5] | Potency [6] | Potency [7] | Potency [8] | Potency [9] | Potency [10] | Potency [11] | Potency [12] | Potency [14] | Potency [13] | Potency [18] | Potency [15] | Potency [19] | Potency [16] | Potency [17]

Cc1cnc(NS(=O)(=O)c2ccc(N)cc2)nc1
inactive: Potency [1] | Potency [2] | Potency [3] | Potency [4] | Potency [5] | Potency [6] | Potency [7] | Potency [8] | Potency [9] | Potency [10] | Potency [11] | Potency [12] | Potency [13]

C[C@@H]1C[C@H]2[C@@H]3CCC4=CC(=O)C=C[C@]4(C)[C@@]3(F)[C@@H](O)C[C@]2(C)[C@@]1(O)C(=O)COC(=O)c1ccncc1
inactive: Potency [1] | Potency [2] | Potency [3] | Potency [4] | Potency [5] | Potency [6] | Potency [7] | Potency [8] | Potency [9] | Potency [10] | Potency [11] | Potency [14] | Potency [13]

C#Cc1ccc(-c2ccccc2F)cc1
inactive: Potency [1] | Potency [2] | Potency [3] | Potency [4] | Potency [5] | Potency [6] | Potency [7] | Potency [8] | Potency [9] | Potency [10] | Potency [11] | Potency [14] | Potency [13]

O=C(O)CNC(=O)CNC(=O)CNC(=O)CSC(=O)c1ccccc1
inactive: Potency [1] | Potency [2] | Potency [3] | Potency [4] | Potency [5] | Potency [6] | Potency [8] | Potency [9] | Potency [10] | Potency [11] | Potency [12] | Potency [14] | Potency [13]

Nc1nnnn1-c1ccccc1
inactive: Potency [1] | Potency [2] | Potency [3] | Potency [4] | Potency [5] | Potency [6] | Potency [7] | Potency [9] | Potency [10] | Potency [11] | Potency [14] | Potency [13]

C[C@H]1NCc2cc(-c3ccc4c(=O)c(C(=O)O)cn(C5CC5)c4c3OC(F)F)ccc21
inactive: Potency [1] | Potency [2] | Potency [3] | Potency [4] | Potency [5] | Potency [6] | Potency [8] | Potency [9] | Potency [10] | Potency [11] | Potency [12] | Potency [14] | Potency [13]

CCCOc1ccc2c(c1)CC[C@@H]1[C@@H]2CC[C@]2(C)C(OC)CC[C@@H]12 (some centres undefined)
inactive: Potency [1] | Potency [2] | Potency [3] | Potency [4] | Potency [5] | Potency [6] | Potency [7] | Potency [8] | Potency [10] | Potency [11] | Potency [12] | Potency [14] | Potency [13]
